Measurements reported in PubChem BioAssay AID1159580 (chemical genetic matrix, 2015).
Several values for one entry are separate records, joined by “and”; a condition that tells them apart may be missing. Equal values may be shown once. Screen size: about 5,500 compounds; about 2,000 (36%) were called active. Roughly 18% stayed inconclusive and do not appear here. This is one part of the list. Values without a mark were called inactive. Rule as the data show it: active = normalized growth mostly below about 0.91 (no sharp cut-off); inconclusive = no clear call, values can overlap the other calls; inactive = mostly above about 0.92.

Assay: chemical genetic growth profiling, strain panel (AID 1159580);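 also: tested at 20 µM; growth read once vehicle control cultures reached saturation at 30 °C; 1 = growth at the plate median or of vehicle wells; lower values mean less growth of the strain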
Details: growth OD

Clc1ccc2c(c1)C(N1CCNCC1)=Nc1ccccc1O2
normalized growth (S. cerevisiae deletion strains, locus YKL068W, stronger effect = lower value): 0.996 | normalized growth (S. cerevisiae deletion strains, locus YKL085W, strain MDH1 (second series), stronger effect = lower value): 1.01 | normalized growth (S. cerevisiae deletion strains, locus YKL085W, strain MDH1, stronger effect = lower value): 1.01 | normalized growth (S. cerevisiae deletion strains, locus YKL160W, strain elf1, stronger effect = lower value): 1.01 | normalized growth (S. cerevisiae deletion strains, locus YKL190W, strain CNB1, stronger effect = lower value): 0.996 | normalized growth (S. cerevisiae deletion strains, locus YKR001C, strain vps1, stronger effect = lower value): 1.03 | normalized growth (S. cerevisiae deletion strains, locus YKR026C, strain gcn3, stronger effect = lower value): 0.983 | normalized growth (S. cerevisiae deletion strains, locus YKR091W, strain srl3, stronger effect = lower value): 0.989 | normalized growth (S. cerevisiae deletion strains, locus YLL001W, strain dnm1, stronger effect = lower value): 0.987 | normalized growth (S. cerevisiae deletion strains, locus YLL026W, stronger effect = lower value): 1 | normalized growth (S. cerevisiae deletion strains, locus YLL041C, strain sdh2, stronger effect = lower value): 1 | normalized growth (S. cerevisiae deletion strains, locus YLR027C, strain aat2, stronger effect = lower value): 0.986 | normalized growth (S. cerevisiae deletion strains, locus YLR039C, strain RIC1, stronger effect = lower value): 1.32 | normalized growth (S. cerevisiae deletion strains, locus YLR058C, strain SHM2, stronger effect = lower value): 0.979 | normalized growth (S. cerevisiae deletion strains, locus YLR102C, strain apc9, stronger effect = lower value): 0.993 | normalized growth (S. cerevisiae deletion strains, locus YLR113W, strain HOG1, stronger effect = lower value): 1.02 | normalized growth (S. cerevisiae deletion strains, locus YLR221C, strain rsa3, stronger effect = lower value): 0.985 | normalized growth (S. cerevisiae deletion strains, locus YLR258W, strain gsy2, stronger effect = lower value): 0.991 | normalized growth (S. cerevisiae deletion strains, locus YLR262C, strain YPT6 (second series), stronger effect = lower value): 1.04 | normalized growth (S. cerevisiae deletion strains, locus YLR262C, strain YPT6, stronger effect = lower value): 1.38 | normalized growth (S. cerevisiae deletion strains, locus YLR268W, strain sec22, stronger effect = lower value): 1.08 | normalized growth (S. cerevisiae deletion strains, locus YLR320W, strain mms22, stronger effect = lower value): 0.967 | normalized growth (S. cerevisiae deletion strains, locus YLR330W, strain CHS5, stronger effect = lower value): 0.988 | normalized growth (S. cerevisiae deletion strains, locus YLR342W, strain FKS1 (second series), stronger effect = lower value): 0.901 | normalized growth (S. cerevisiae deletion strains, locus YLR342W, strain FKS1, stronger effect = lower value): 0.955 | normalized growth (S. cerevisiae deletion strains, locus YLR357W, strain rsc2, stronger effect = lower value): 0.97 | normalized growth (S. cerevisiae deletion strains, locus YLR370C, strain arc18, stronger effect = lower value): 0.993 | normalized growth (S. cerevisiae deletion strains, locus YLR371W, strain rom2, stronger effect = lower value): 0.968 | normalized growth (S. cerevisiae deletion strains, locus YLR384C, strain iki3, stronger effect = lower value): 0.977 | normalized growth (S. cerevisiae deletion strains, locus YLR418C, strain cdc73, stronger effect = lower value): 0.981 | normalized growth (S. cerevisiae deletion strains, locus YML016C, strain PPZ1, stronger effect = lower value): 0.981 | normalized growth (S. cerevisiae deletion strains, locus YML032C, strain rad52, stronger effect = lower value): 1.01 | normalized growth (S. cerevisiae deletion strains, locus YML120C, strain ndi1, stronger effect = lower value): 1.01 | normalized growth (S. cerevisiae deletion strains, locus YML124C, strain tub3, stronger effect = lower value): 0.979 | normalized growth (S. cerevisiae deletion strains, locus YMR058W, strain fet3, stronger effect = lower value): 0.981 | normalized growth (S. cerevisiae deletion strains, locus YMR078C, strain ctf18, stronger effect = lower value): 0.983 | normalized growth (S. cerevisiae deletion strains, locus YMR125W, strain sto1, stronger effect = lower value): 0.928 | normalized growth (S. cerevisiae deletion strains, locus YMR129W, stronger effect = lower value): 1.01 | normalized growth (S. cerevisiae deletion strains, locus YMR205C, strain PFK2, stronger effect = lower value): 0.998 | normalized growth (S. cerevisiae deletion strains, locus YMR223W, strain ubp8, stronger effect = lower value): 0.962 | normalized growth (S. cerevisiae deletion strains, locus YMR231W, strain pep5, stronger effect = lower value): 0.487 (active) | normalized growth (S. cerevisiae deletion strains, locus YMR263W, strain SAP30, stronger effect = lower value): 0.979 | normalized growth (S. cerevisiae deletion strains, locus YMR307W, strain GAS1, stronger effect = lower value): 1.15 | normalized growth (S. cerevisiae deletion strains, locus YNL067W, strain RPL9B, stronger effect = lower value): 1.01 | normalized growth (S. cerevisiae deletion strains, locus YNL071W, strain lat1, stronger effect = lower value): 0.972 | normalized growth (S. cerevisiae deletion strains, locus YNL128W, strain TEP1, stronger effect = lower value): 0.975 | normalized growth (S. cerevisiae deletion strains, locus YNL153C, strain GIM3, stronger effect = lower value): 1.01 | normalized growth (S. cerevisiae deletion strains, locus YNL175C, strain NOP13, stronger effect = lower value): 1 | normalized growth (S. cerevisiae deletion strains, locus YNL183C, strain NPR1, stronger effect = lower value): 0.966 | normalized growth (S. cerevisiae deletion strains, locus YNL197C, strain WHI3, stronger effect = lower value): 1.01 | normalized growth (S. cerevisiae deletion strains, locus YNL209W, strain ssb2, stronger effect = lower value): 0.991 | normalized growth (S. cerevisiae deletion strains, locus YNL224C, strain SQS1, stronger effect = lower value): 1.02 | normalized growth (S. cerevisiae deletion strains, locus YNL233W, strain BNI4, stronger effect = lower value): 1 | normalized growth (S. cerevisiae deletion strains, locus YNL248C, strain rpa49, stronger effect = lower value): 0.998 | normalized growth (S. cerevisiae deletion strains, locus YNL250W, strain rad50, stronger effect = lower value): 0.981 | normalized growth (S. cerevisiae deletion strains, locus YNL271C, strain bni1, stronger effect = lower value): 0.994 | normalized growth (S. cerevisiae deletion strains, locus YNL298W, strain CLA4, stronger effect = lower value): 0.97 | normalized growth (S. cerevisiae deletion strains, locus YNL307C, strain MCK1, stronger effect = lower value): 0.983 | normalized growth (S. cerevisiae deletion strains, locus YNL322C, strain KRE1 (second series), stronger effect = lower value): 0.986 | normalized growth (S. cerevisiae deletion strains, locus YNL322C, strain KRE1, stronger effect = lower value): 0.99 and 0.992 | normalized growth (S. cerevisiae deletion strains, locus YNR049C, strain mso1, stronger effect = lower value): 0.995 | normalized growth (S. cerevisiae deletion strains, locus YNR052C, strain pop2, stronger effect = lower value): 0.97 | normalized growth (S. cerevisiae deletion strains, locus YOL006C, strain TOP1, stronger effect = lower value): 1.06 | normalized growth (S. cerevisiae deletion strains, locus YOL012C, strain htz1): 1.29 | normalized growth (S. cerevisiae deletion strains, locus YOL147C, strain pex11, stronger effect = lower value): 1 | normalized growth (S. cerevisiae deletion strains, locus YOR001W, strain rrp6, stronger effect = lower value): 0.937 | normalized growth (S. cerevisiae deletion strains, locus YOR061W, strain CKA2, stronger effect = lower value): 0.969 | normalized growth (S. cerevisiae deletion strains, locus YOR069W, strain VPS5, stronger effect = lower value): 0.991 | normalized growth (S. cerevisiae deletion strains, locus YOR070C, strain gyp1, stronger effect = lower value): 1 | normalized growth (S. cerevisiae deletion strains, locus YOR080W, strain dia2, stronger effect = lower value): 0.989 | normalized growth (S. cerevisiae deletion strains, locus YOR083W, strain WHI5 (second series), stronger effect = lower value): 1.13 [resistant] (active) | normalized growth (S. cerevisiae deletion strains, locus YOR083W, strain WHI5, stronger effect = lower value): 0.937 | normalized growth (S. cerevisiae deletion strains, locus YOR106W, strain vam3, stronger effect = lower value): 0.953 | normalized growth (S. cerevisiae deletion strains, locus YOR136W, strain idh2, stronger effect = lower value): 0.975 | normalized growth (S. cerevisiae deletion strains, locus YOR144C, strain elg1, stronger effect = lower value): 0.99 | normalized growth (S. cerevisiae deletion strains, locus YOR184W, strain ser1, stronger effect = lower value): 1.01 | normalized growth (S. cerevisiae deletion strains, locus YOR231W, strain MKK1, stronger effect = lower value): 1.02 | normalized growth (S. cerevisiae deletion strains, locus YOR265W, strain rbl2, stronger effect = lower value): 0.992 | normalized growth (S. cerevisiae deletion strains, locus YOR270C, strain vph1, stronger effect = lower value): 0.818 | normalized growth (S. cerevisiae deletion strains, locus YOR290C, strain snf2, stronger effect = lower value): 0.948 | normalized growth (S. cerevisiae deletion strains, locus YOR316C, strain cot1, stronger effect = lower value): 0.987 | normalized growth (S. cerevisiae deletion strains, locus YPL051W, strain arl3, stronger effect = lower value): 0.987 | normalized growth (S. cerevisiae deletion strains, locus YPL055C, strain LGE1, stronger effect = lower value): 0.989 | normalized growth (S. cerevisiae deletion strains, locus YPL078C, strain atp4, stronger effect = lower value): 0.991 | normalized growth (S. cerevisiae deletion strains, locus YPL106C, strain sse1, stronger effect = lower value): 0.966 | normalized growth (S. cerevisiae deletion strains, locus YPL240C, strain hsp82, stronger effect = lower value): 0.978 | normalized growth (S. cerevisiae deletion strains, locus YPL241C, strain CIN2, stronger effect = lower value): 1 and 0.992 | normalized growth (S. cerevisiae deletion strains, locus YPL256C, strain CLN2, stronger effect = lower value): 1.03 | normalized growth (S. cerevisiae deletion strains, locus YPR119W, strain clb2, stronger effect = lower value): 0.994 | normalized growth (S. cerevisiae deletion strains, locus YPR141C, strain kar3, stronger effect = lower value): 0.956 | normalized growth (S. cerevisiae deletion strains, locus YPR163C, strain tif3, stronger effect = lower value): 0.986 | normalized growth (S. cerevisiae deletion strains, locus YPR167C, strain met16, stronger effect = lower value): 0.988 | normalized growth (S. cerevisiae deletion strains, strain wtn01, stronger effect = lower value): 0.991 | normalized growth (S. cerevisiae strains, strain wild type, stronger effect = lower value): 0.977
